Screening results: PubChem, Broad Institute
The list is not random: actives were taken first. Their share in the collection is about 2.3%.
DENV2 CPE: protects cells from dengue virus 2 cytopathic effect; 350,000 tested, 1.7% active; CPE inhibition, % at 9.99 µM; DENV2-infected cells, cytopathic effect rescue, plate reader; AID 651640; in the data active = CPE inhibition above about 20%, passing the limit was not always enough; inconclusive = no clear call, values can overlap the other calls; tested in BHK-21 cells;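 note: 0% = median of neutral control wells and 100% = median of positive control wells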
SIRT5 inh: blocks human SIRT5 desuccinylation of peptide | Purified SirT5, succinyl-peptide AMC, trypsin-coupled fluorescence | inhibition, % at 15 µM | 330,000 tested, 1.1% active | AID 652115; in the data active = inhibition above about 15%; inconclusive = no clear call, values can overlap the other calls
ERp5 inh: blocks human ERp5 reductase activity on insulin; Q15084; ERp5 insulin aggregation, absorbance 650 nm, 90 min; inhibition, % at 9.99 µM; 350,000 tested, 0.05% active;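 active = mean replicate inhibition above about 25%, with every replicate also reaching it, limit read from the data, passing the limit was not always enough; inconclusive = only one of those two criteria met; inactive = neither criterion met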
Target sequence (Q15084 whole entry, looked up): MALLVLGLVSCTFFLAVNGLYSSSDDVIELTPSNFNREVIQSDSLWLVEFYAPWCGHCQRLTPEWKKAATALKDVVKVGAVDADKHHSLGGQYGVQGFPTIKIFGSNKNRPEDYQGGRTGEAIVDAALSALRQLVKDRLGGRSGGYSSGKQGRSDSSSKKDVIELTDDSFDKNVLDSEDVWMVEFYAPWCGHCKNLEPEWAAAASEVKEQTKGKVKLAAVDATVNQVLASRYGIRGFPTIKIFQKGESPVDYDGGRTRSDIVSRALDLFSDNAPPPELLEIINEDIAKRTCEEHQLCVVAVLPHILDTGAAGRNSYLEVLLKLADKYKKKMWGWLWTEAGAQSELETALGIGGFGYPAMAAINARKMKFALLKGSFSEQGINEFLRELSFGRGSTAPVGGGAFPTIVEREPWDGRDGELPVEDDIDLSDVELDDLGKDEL
An asterisk follows results filed as active.

CC(C)NC(=O)Nc1ccc2c(c1)C(=O)N([C@@H](C)CO)C[C@H](C)[C@@H](CN(C)S(=O)(=O)c1cn(C)cn1)OCCCC[C@H](C)O2 was read as DENV2 CPE -10, SIRT5 inh -3 and ERp5 inh 4.
For C[C@@H]1CCCCO[C@H](CN(C)Cc2ccc(C(F)(F)F)cc2)[C@@H](C)CN([C@@H](C)CO)C(=O)c2cc(NS(=O)(=O)c3ccc(F)cc3)ccc2O1 the results were DENV2 CPE -4, SIRT5 inh 19* and ERp5 inh 1.
`COc1ccc(S(=O)(=O)Nc2ccc3c(c2)C(=O)N([C@@H](C)CO)C[C@H](C)[C@@H](CN(C)C(=O)Nc2ccc(C(F)(F)F)cc2)OCCCC[C@H](C)O3)cc1` gave DENV2 CPE 106*, SIRT5 inh 11 and ERp5 inh 3.
`CN(C)c1ccc2c(c1)[C@H]1C[C@@H](CC(=O)NCc3ccc(Oc4ccccc4)cc3)O[C@H](CO)[C@H]1O2` gave DENV2 CPE 82*, SIRT5 inh -1 and ERp5 inh -3.
CN(C)c1ccc2c(c1)[C@H]1C[C@H](CC(=O)NCc3ccccc3)O[C@@H](CO)[C@H]1O2 was read as DENV2 CPE 2, SIRT5 inh -3 and ERp5 inh 1.
Screening CC(C)CC#Cc1ccc2c(c1)O[C@H](CN(C)C(=O)Cc1ccccn1)[C@@H](C)CN([C@@H](C)CO)S2(=O)=O returned DENV2 CPE 8, SIRT5 inh 0 and ERp5 inh 0.
Screening CC(C)NC(=O)N[C@@H]1CC[C@H](CCN)O[C@H]1CO returned DENV2 CPE 2, SIRT5 inh -1 and ERp5 inh -2.
C[C@@H]1CCCCO[C@H](CN(C)S(=O)(=O)c2ccc(Cl)cc2)[C@H](C)CN([C@H](C)CO)C(=O)c2cc(NS(=O)(=O)c3ccc(F)cc3)ccc2O1 was read as DENV2 CPE -13, SIRT5 inh 20* and ERp5 inh -1.
Screening O=C(Nc1nccs1)[C@@H]1[C@@H](CO)[C@@H]2Cn3c(cccc3=O)[C@@H]2N1C(=O)C1CCCCC1 returned DENV2 CPE 2, SIRT5 inh 1 and ERp5 inh -4.
`C[C@@H]1CCCCO[C@@H](CN(C)C(=O)Nc2ccc(C(F)(F)F)cc2)[C@H](C)CN([C@@H](C)CO)C(=O)c2cc(NC(=O)NC3CCCCC3)ccc2O1` gave DENV2 CPE 9, SIRT5 inh 9 and ERp5 inh 1.
O=C1CCCCCCC(=O)[C@H](O)C[C@H](c2ccccc2)O1 was read as DENV2 CPE 50*, SIRT5 inh 0 and ERp5 inh 0.
For COc1ccccc1S(=O)(=O)N[C@H]1CC[C@H](CCNC(=O)C2CCCC2)O[C@H]1CO the results were DENV2 CPE -10, SIRT5 inh 2 and ERp5 inh 2.
For Cc1ccccc1S(=O)(=O)N1CC(=O)N2[C@H](CO)[C@@H](c3ccc(C#CCN(C)C)cc3)[C@H]2C1 the results were DENV2 CPE 43*, SIRT5 inh 3 and ERp5 inh -10.
Screening CN(C)C(=O)c1ccc(-c2cccc(-c3nc(C(=O)NC4CCCC4)cc4c3[C@H](CCO)N([S@@](=O)C(C)(C)C)C4)c2)cc1 returned DENV2 CPE -1, SIRT5 inh 3 and ERp5 inh -3.
`COCC(=O)Nc1ccc2c(c1)C(=O)N(C)[C@@H]1CC[C@H](CC(=O)NCc3ccccc3F)O[C@H]1CO2` gave DENV2 CPE inconclusive, SIRT5 inh -7 and ERp5 inh 0.
For CC(=O)N1[C@@H](CO)[C@@H](c2ccc(-c3ccc(C#N)cc3)cc2)C12CN(C(=O)C1CC1)C2 the results were DENV2 CPE 8 and ERp5 inh -2.
C[C@H](CO)N1C[C@H](C)[C@H](CN(C)Cc2ccc(C(=O)Nc3ccccc3N)cc2)Oc2ccc(NS(=O)(=O)c3ccc(Cl)cc3)cc2CC1=O was read as DENV2 CPE -2, SIRT5 inh -2 and ERp5 inh 1.
`C[C@@H]1CN([C@H](C)CO)C(=O)c2cc(NS(=O)(=O)c3ccc(F)cc3)ccc2O[C@@H](C)CCCCO[C@H]1CN(C)S(=O)(=O)c1ccc(Cl)cc1` gave DENV2 CPE 11, SIRT5 inh 0 and ERp5 inh 1.
Screening CC(=O)N1CC2(C1)[C@H](c1ccc(-c3ccc(C#N)cc3)cc1)[C@@H](CO)N2C(=O)C1CC1 returned DENV2 CPE 84*, SIRT5 inh -1 and ERp5 inh -1.
`CC(=O)NCCCC[C@@H]1NC(=O)[C@@H]2C[C@H](C(=O)NCc3ccc(F)cc3)[C@H](c3ccc(O)cc3)N2C1=O` gave DENV2 CPE 20*, SIRT5 inh -1 and ERp5 inh 0.
`COC(=O)C[C@H]1C[C@H]2c3cc(NC(=O)Nc4ccc(OC)cc4)ccc3O[C@H]2[C@H](CO)O1` gave DENV2 CPE 4.
`C[C@H](CO)N1C[C@H](C)[C@H](CN(C)C(=O)c2ccccc2)OCCCC[C@H](C)Oc2ccc(NC(=O)Nc3ccc(C(F)(F)F)cc3)cc2C1=O` gave DENV2 CPE 59*, SIRT5 inh 3 and ERp5 inh 4.
C[C@H](CO)N1C[C@H](C)[C@H](CN(C)Cc2ccc(C(F)(F)F)cc2)OCCCC[C@H](C)Oc2ccc(NS(=O)(=O)c3ccc(F)cc3)cc2C1=O was read as DENV2 CPE -6, SIRT5 inh 17* and ERp5 inh 6.
COc1ccc(S(=O)(=O)Nc2ccc3c(c2)C(=O)N([C@H](C)CO)C[C@H](C)[C@H](CN(C)C(=O)Nc2ccc(F)cc2)OCCCC[C@H](C)O3)cc1 was read as DENV2 CPE -4, SIRT5 inh 17* and ERp5 inh 2.
Screening COc1ccc(S(=O)(=O)Nc2ccc3c(c2)C(=O)N([C@@H](C)CO)C[C@H](C)[C@@H](CN(C)C(=O)Nc2ccc(C(F)(F)F)cc2)OCCCC[C@@H](C)O3)cc1 returned DENV2 CPE 6, SIRT5 inh 8 and ERp5 inh 2.
Screening COCC(=O)N1CC2(C1)[C@H](c1ccccc1)[C@@H](CO)N2Cc1ccccc1OC returned DENV2 CPE 16, SIRT5 inh 2 and ERp5 inh 0.
For C[C@H]1CCCCO[C@@H](CN(C)Cc2ccc(C(F)(F)F)cc2)[C@@H](C)CN([C@@H](C)CO)C(=O)c2cc(NS(=O)(=O)c3ccc(F)cc3)ccc2O1 the results were DENV2 CPE -8, SIRT5 inh 20* and ERp5 inh -1.
For C[C@H](CO)N1C[C@H](C)[C@H](CN(C)C(=O)c2ccncc2)OCCCC[C@H](C)Oc2ccc(NS(=O)(=O)c3cn(C)cn3)cc2C1=O the results were DENV2 CPE 24*, SIRT5 inh -1 and ERp5 inh -5.
`O=S(=O)(N[C@@H]1CC[C@@H](CCn2cc(-c3ccccn3)nn2)O[C@H]1CO)c1cccc(F)c1` gave DENV2 CPE 0, SIRT5 inh 2 and ERp5 inh 1.
